Measured values: PubChem BioAssay AID743263 (The Scripps Research Institute Molecular Screening Center, 2014)
In all, about 1,100 compounds went through this assay and about 250 (23%) were called active. No stated cut-off is given here; in the data, active means inhibition above about 25%; inactive means the rest. Only a sample is shown.

The compounds below were run against Tyrosyl-DNA phosphodiesterase 2 (Homo sapiens) (UniProt O95551) (assay: blockers of TDP2 phosphodiesterase activity – biochemical, epi absorbance, recombinant enzyme, confirmation (AID 743263;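 further: 0% = vehicle with enzyme and 100% = no enzyme buffer only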)). Settings: recombinant human TDP2, absorbance read-out; at 12.8 µM; active compounds read high.
Tyrosyl-DNA phosphodiesterase 2 (Homo sapiens), sequence (O95551 whole entry, looked up): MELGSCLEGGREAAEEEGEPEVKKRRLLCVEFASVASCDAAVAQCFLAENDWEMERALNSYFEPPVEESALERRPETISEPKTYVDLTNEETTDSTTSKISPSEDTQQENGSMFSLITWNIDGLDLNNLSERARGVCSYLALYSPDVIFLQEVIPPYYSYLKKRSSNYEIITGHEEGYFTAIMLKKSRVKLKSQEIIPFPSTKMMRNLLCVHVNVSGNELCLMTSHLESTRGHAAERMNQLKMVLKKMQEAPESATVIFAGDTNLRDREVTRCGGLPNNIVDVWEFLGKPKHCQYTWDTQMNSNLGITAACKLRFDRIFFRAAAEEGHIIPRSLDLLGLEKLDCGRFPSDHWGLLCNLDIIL

Structure (SMILES) | inhibition
COc1cc(NC(=O)COC(=O)c2ccc([N+](=O)[O-])s2)cc(OC)c1OC | 35.1% (active)
CCN(CC)CCCC(C)n1c2nc(=O)[nH]c(=O)c-2nc2cc(Cl)ccc21 (stereo not drawn) | 52.2% (active)
O=C(NCc1ccccc1Cl)C(=O)NCC1CCCN1S(=O)(=O)c1cccs1 (stereo not drawn) | -5.35% (inactive)
Cc1ccc(OCCCCc2c(C)n[nH]c2C)cc1 | 2.05% (inactive)
O=C(COC(=O)Cc1c[nH]c2ccccc12)NCCc1ccccc1 | 4.15% (inactive)
COC1=C(N2CCOCC2)C(=O)c2ccccc2C1=O | 30.9% (active)
Oc1ccc(N=Cc2sc3ccccc3c2Cl)cc1 | 71.6% (active)
O=C(OCC(=O)N1CCN(c2ccccc2)CC1)c1ccc([N+](=O)[O-])s1 | 10.4% (inactive)
C=CCn1c(N)c(C(=O)OCC(C)C)c2nc3ccccc3nc21 | 9.13% (inactive)
CCOC(=O)c1ccc(NC2Nc3cc(C)nn3S2)cc1 (stereo not drawn) | 7.05% (inactive)
O=C1Nc2ccc([N+](=O)[O-])cc2C1=Nc1cccc(CO)c1 | 28.1% (active)
Cc1cc(C)c(OCCN2CC(C)OC(C)C2)c(Br)c1 (stereo not drawn) | -5.14% (inactive)
COCCn1nnnc1C(c1cc2ccc(OC)cc2[nH]c1=O)N1CCc2ccccc2C1 (stereo not drawn) | -0.83% (inactive)
CN1c2ccc(C=O)c3c(C=O)ccc(c23)N(C)C1(C)C | 21% (inactive)
COc1ccccc1C1C(C#N)=C(N)Oc2c1c(-c1ccccc1)nn2-c1ccccc1 (stereo not drawn) | -0.56% (inactive)
Cc1ccc(C(=O)Nc2c(-c3ccccc3)[nH][nH]c2=O)cc1 | 12.1% (inactive)
CCOC(=O)N1CCC(c2cc(=O)n(-c3ccccc3)[nH]2)CC1 | 0.79% (inactive)
Cc1nn(-c2ccccc2)c2c1C(c1ccc(F)cc1)C(C#N)=C(N)O2 (stereo not drawn) | -4.61% (inactive)
O=C(NC1CCCCC1)N1CCc2[nH]c3ccccc3c2C1 | 7.01% (inactive)
Cc1ccc(S(=O)(=O)N2CCC(C(=O)NCCC3=CCCCC3)CC2)cc1C | -3.83% (inactive)

Structure (SMILES) | inhibition
O=C(NC1=CC(=O)c2ccccc2C1=O)c1ccccc1 | 60.1% (active)
COc1ccccc1CN1CCN(C(c2ccccc2)c2ccccc2)CC1 | 3.64% (inactive)
Oc1c(C=Nc2cccc3nsnc23)ccc2ccccc12 | 41.4% (active)
CCOC(=O)c1c(C)[nH]c2c1-c1ccccc1C(=O)C2=O | 84.2% (active)
COc1ccc(S(=O)(=O)/N=C2\C=C(NS(=O)(=O)c3ccccc3)C(=O)c3ccccc32)cc1 | 16.7% (inactive)
CC(C)Cn1c(N)c(C(=O)NCc2cccs2)c2nc3ccccc3nc21 | 10.2% (inactive)
NC1=CC(=O)C(=O)c2cccnc21 | 65.8% (active)
O=S(=O)(Nc1ccc(O)c2ccccc12)c1ccc(OC(F)(F)F)cc1 | 15.5% (inactive)
CCN(CC)CCN1C(=O)C2C(C(=O)Nc3ccc(Br)cc3)C3C=CC2(O3)C1C(=O)NC1CCCCC1 (stereo not drawn) | -2.2% (inactive)
Oc1ccc(N=Cc2c(O)ccc3ccccc23)cc1 | 52.7% (active)
COCCN1C=C2C(=O)C(C)(OC(=O)C3CCCC3)C(=O)C=C2C=C1c1ccsc1 (stereo not drawn) | 12.3% (inactive)
CCN1C(=O)c2cccc3c(N)ccc1c23 | 8.24% (inactive)
Nc1ccc2nn(-c3ccc(Cl)cc3)nc2c1 | 1.36% (inactive)
COc1cc(OC)cc(C(=O)OCC(=O)Nc2sccc2C(N)=O)c1 | -2.14% (inactive)
COc1ccc(-c2csc(Nc3ccc(O)cc3)n2)cc1 | 3.53% (inactive)
Cc1[nH][nH]c(=O)c1C(c1ccc(-c2ccc(Cl)cc2)o1)c1c(C)[nH][nH]c1=O | 20.6% (inactive)
CC1=NN(c2ccc(Cl)c(C(=O)O)c2)C(=O)/C1=C/c1ccc(-c2ccccc2[N+](=O)[O-])o1 | -34.7% (inactive)
CCOc1ccc(C(c2c(C)[nH][nH]c2=O)c2c(C)[nH][nH]c2=O)cc1OCC | 10.8% (inactive)
Cn1nc(N)c2ncc(C(Cl)(Cl)Cl)nc21 | 2.05% (inactive)
CN(C)c1ccc(N/C=C/C(=O)C(F)(F)F)cc1 | -9.4% (inactive)

Structure (SMILES) | inhibition
CCc1ccccc1NC(=S)Nc1cc(OC)c(NC(=O)C(C)C)cc1OC | 2.01% (inactive)
CC1CCCC(NC(=O)c2cc(-c3ccncc3)nc3ccccc23)C1C (stereo not drawn) | -1.39% (inactive)
O=Cc1cn(-c2ccccc2)nc1-c1ccccn1 | 2.54% (inactive)
CC(=O)c1ccc(S(=O)(=O)N2CCC3(CC2)OCCO3)cc1 | -6.04% (inactive)
Cc1ccc(Cl)cc1NC(=O)CN1CCN(S(=O)(=O)N2CCOCC2)CC1 | -8.33% (inactive)
CCSc1nnc(SCC(=O)NNC(=O)c2ccccc2F)s1 | -14.1% (inactive)
Nc1nc(O)c(CC(=O)O)s1 | 4.54% (inactive)
O=c1oc2ccccc2c(CNc2ccccc2)c1[N+](=O)[O-] | 11.7% (inactive)
Cc1ccccc1Cn1c2ccccc2c2cnn(CC(=O)NCc3ccco3)c(=O)c21 | -10.2% (inactive)
CCCCNC(=O)CCn1nc(-c2ccc(Cl)cc2)ccc1=O | -5.6% (inactive)
CCOC(=O)c1ccc(Nc2cc3ccccc3c(=O)[nH]2)cc1 | 32.7% (active)
COc1ccc2c(c1)c(=Cc1ccc(N(C)C)cc1)c1cc(-c3ccccc3)[n+](C)n12 | 9.49% (inactive)
COCCNC(=O)c1ccc(S(=O)(=O)c2ccc(Cl)cc2)c(NC(C)=O)c1 | 9.19% (inactive)
Nn1cnnc1N/N=C/c1cc([N+](=O)[O-])c(Cl)cc1Cl | -5.21% (inactive)
COc1ccc2c(c1)C(C)=CC(C)(C)N2C(=O)Nc1ccccc1 | 7.25% (inactive)
CC(=O)N(C1=C(Cl)C(=O)c2ccccc2C1=O)c1ccc(C(=O)O)cc1 | 59.3% (active)
Clc1ccc(C2=CSC3=Nc4cccc5cccc(c45)N23)cc1 | 55% (active)
CCCCCCCCc1c(O)nc(-n2[nH]c(C)c(CCO)c2=O)[nH]c1=O | 27.3% (active)
